# Rows were chosen to be rich in hits. Some 18% of all compounds tested hit in one or more screens of this group.
# IL-1B inflam inh – qHTS for Inhibitors of Inflammasome Signaling: IL-1-beta AlphaLISA Primary Screen | AID 743279, 2014 | THP-1 LPS/ATP IL-1B secretion, AlphaLISA, 16 h; hits give low values | hit rate 4.7% among 360,000 | activity change, % at 57.5 µM; in the data active = activity change below about -50%; inconclusive = mostly about -30% to -49%
#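 Secreted IL-1B measured by AlphaLISA bead assay after 16 h compound exposure of THP-1 cells; compounds (final up to 57.5 uM) added 1 h before LPS (250 ng/mL) and ATP (1.25 mM) stimulation; lower signal means less secretion.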
# Gal4-VP16 FLuc – VP16 counterscreen qHTS for inhibitors of ROR gamma transcriptional activity. Drosophila S2 Gal4-VP16 UAS-luciferase, luminescence, 20 h. Potency, µM (series often up to 53.6 µM), actives largely listed as inhibitors. hit rate 3.5% among 310,000;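 note: Gal4-VP16 expression switched on by copper sulfate through the metallothionein promoter; nearly all actives have a fitted effect of over 50% in size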
# RORgamma inh – qHTS for inhibitors of ROR gamma transcriptional activity | Nuclear receptor ROR-gamma (Mus musculus), P51450 | Drosophila S2 Gal4-RORgamma UAS-luciferase reporter, 20 h | Potency, µM (doses to about 53.6 µM), actives largely listed as inhibitors | hit rate 5.4% among 310,000 | AID 2551, 2010; note: nearly all actives have a fitted effect of over 60% in size
# Target sequence (P51450 whole entry, looked up, the tested form may be a part): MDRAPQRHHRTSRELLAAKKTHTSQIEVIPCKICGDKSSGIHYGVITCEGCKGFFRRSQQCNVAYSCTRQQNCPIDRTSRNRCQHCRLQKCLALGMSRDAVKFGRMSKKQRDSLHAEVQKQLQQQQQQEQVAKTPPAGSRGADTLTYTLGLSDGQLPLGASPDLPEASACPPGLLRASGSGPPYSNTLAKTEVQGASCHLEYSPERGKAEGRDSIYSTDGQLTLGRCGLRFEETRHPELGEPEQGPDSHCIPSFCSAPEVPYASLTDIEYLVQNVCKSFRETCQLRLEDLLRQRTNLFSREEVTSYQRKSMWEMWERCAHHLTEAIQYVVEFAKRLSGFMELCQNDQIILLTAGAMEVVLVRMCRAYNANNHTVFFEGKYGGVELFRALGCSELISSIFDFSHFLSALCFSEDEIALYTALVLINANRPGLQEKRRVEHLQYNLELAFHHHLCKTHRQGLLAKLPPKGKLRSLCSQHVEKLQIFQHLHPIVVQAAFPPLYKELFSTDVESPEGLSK
#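 Stable Schneider cell line, Gal4 DNA-binding domain fused to ROR gamma, UAS-luciferase. Cmpd 1 hr RT → CuSO4 700 uM final → 20 hr RT → luciferase reagent 10 min → luminescence.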
# DT40 TDP1 no CPT – qHTS for Inhibitors of human tyrosyl-DNA phosphodiesterase 1 (TDP1): qHTS in cells in absence of CPT | DT40 Tdp1-/- hTDP1 cells, no CPT, ATP luminescence, 48 h | hit rate 15% among 420,000 | Potency, µM (titrated, usually from 46.2 µM), usual class: inhibitors; note: nearly all actives have a fitted effect of over 55% in size
#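 Seeded 400 DT40-hTDP1 cells/well (vehicle DMSO, no 20 nM CPT); pinned compounds; ≥48 hr at 37 °C; CellTiter-Glo luminescence as viability measure.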
# LDHA block – qHTS assay for inhibitors of human lactate dehydrogenase; purified LDHA, NADH/diaphorase-resazurin fluorescence; hits give low values; activity change, % (values are at about 110 or 230 µM); hit rate 0.15% among 480,000; AID 1347041, 2019; in the data active = activity change below about -30%; inconclusive = mostly about -25% to -30%
#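 Human LDH5 at 2 nM final in Tris HCl pH 7.4 with 0.06 mM NADH and 0.2 mM pyruvate, reacted 5 minutes at room temperature. Remaining NADH coupled via diaphorase/resazurin; resorufin fluorescence read at 0 and 20 minutes, normalized to enzyme-free and DMSO wells.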
# TDP1 cell CPT – qHTS for Inhibitors of human tyrosyl-DNA phosphodiesterase 1 (TDP1): qHTS in cells in presence of CPT; chicken DT40 Tdp1-/-;hTDP1 cells + 20 nM CPT, ATP luminescence, 48 h; Potency, µM (series often up to 46.2 µM), actives largely listed as inhibitors; hit rate 12% among 420,000; note: nearly all actives have a fitted effect of over 55% in size
#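 Chicken DT40 Tdp1-/- cells stably complemented with human TDP1 were seeded at 400 cells/well in medium containing 20 nM camptothecin, exposed to pin-transferred compounds, and grown at 37 °C for at least 48 hr. Viability was read as ATP luminescence.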
# Numbers stand for hits; . = inactive; ? = inconclusive; / = no result shown. Unless noted, calls come from the whole dose curve; as a rule, active = well fitted curve in the direction sought with a large enough effect; inconclusive = small, poorly fitted or top-dose-only effect, or another doubt; inactive = no such curve, though single readings can be large; an effect the other way counts as inactive or inconclusive.
SMILES,IL-1B inflam inh,Gal4-VP16 FLuc,RORgamma inh,DT40 TDP1 no CPT,LDHA block,TDP1 cell CPT
Cn1c(=O)c2c(nc(Cl)n2CC(=O)N2CCCC2=O)n(C)c1=O,/,/,/,/,.,/
NS(=O)(=O)c1ccc(CNC(=S)Nc2ccc(F)c(Cl)c2)cc1,.,?,.,?,.,.
COc1cc(OC)cc(-c2c(-c3ccc(F)cc3)c3cc(-c4ccc5[nH]ccc5c4)ccc3n2C)c1,.,/,/,?,.,29.1µM
COC(=O)[C@]12CCCCC=C1N(CCC1=CCCCC1)C(=O)[C@H](CC(=O)NCc1ccc(C)o1)C2,.,/,/,?,.,?
Cc1ccc2c(c1)N(C(=O)CCC(=O)N1CCN(c3ccccn3)CC1)CC(C)O2 (stereo not given),.,.,.,?,.,?
Cc1ccc2c(Cl)cc(Cl)c(OCC(=O)NC(C)C(C)C)c2n1 (stereo not given),/,/,/,/,.,/
CCOC(=O)c1cc(-c2ccc(OC)cc2)n[nH]1,.,.,.,.,.,.
COc1ccc(CNC(=O)C[C@H]2C[C@H](C(=O)N3CCCCC3)[C@@]3(C)c4[nH]c5ccc(Cl)cc5c4CCN3C2=O)cc1OC,-56,/,/,12µM,.,18µM
COc1ccc(N2CCN(C(=O)c3ccc(NS(=O)(=O)c4cccs4)cc3)CC2)cc1,.,.,?,13µM,.,?
Cc1ccccc1N(C(=O)c1cccs1)c1nc2ccccc2s1,.,.,.,18µM,.,23µM
COc1cc2c(C(=O)N3CCN(C)CC3)c(C)n(-c3ccccc3)c2cc1Br,.,.,.,.,.,.
COCCN(Cc1ccco1)C(=O)Cn1nc(Cc2cccnc2)c2ccccc2c1=O,/,/,/,/,.,/
O=C(O)CCCC(=O)Nc1ccc(OCc2nc3ccccc3s2)cc1,.,.,.,?,.,.
CN(C)c1ccc(/C=C/C=C2/SC(=S)N(c3ccccc3)C2=O)cc1,?,.,.,8.2µM,.,18.4µM
COC(=O)c1c(C)[nH]c(C(=O)C(C)Nc2cc(OC)cc(OC)c2)c1C (stereo not given),/,/,/,/,.,/
CCNC(=S)Nc1ccc(OCc2nc3ccccc3s2)cc1,.,15.8µM,12.6µM,23.1µM,.,16.4µM
C=CCNC(=O)C(=O)NCCOc1ccccc1Cl,.,.,.,?,.,12µM
COc1ccc(C2CCCN2C(=O)NCCn2ccnc2)c(OC)c1 (stereo not given),/,/,/,/,.,/
N#Cc1ccc(OCc2cccc(C(F)(F)F)c2)cc1,/,/,/,/,.,/
O=C(/C=C/c1ccccc1)Nc1cccc(Oc2ccccc2)c1,/,/,/,/,.,/
COc1cc([N+](=O)[O-])ccc1NC(=O)Nc1nc2c(s1)CCCC2,.,.,.,.,.,.
CCOC(=O)N1CCN(C(=O)CCCn2nc(C)c3sc4ccccc4c3c2=O)CC1,?,.,.,25.9µM,.,?
Cc1ccc(C)c(Sc2ccc(NC(=O)c3cccc(C)c3C)cc2)c1,/,/,/,/,.,/
CCN(CC)CC(=O)Nc1cc(N(C)C)nc2ccccc12,/,.,.,.,-33,.
c1ccc(COc2ccccc2CNC2CCCC2)cc1,-70,.,?,?,.,?
SMILES,IL-1B inflam inh,Gal4-VP16 FLuc,RORgamma inh,DT40 TDP1 no CPT,LDHA block,TDP1 cell CPT
O=C(c1ccco1)c1cn(CCOc2ccc(Cl)cc2)c2ccccc12,/,/,/,?,.,?
Nc1c(C(=O)c2ccc(F)cc2)sc2nc3c(cc12)CN(Cc1ccccc1)CC3,/,/,/,/,.,/
N#Cc1ccc(NN)c([N+](=O)[O-])c1,/,/,/,/,.,/
CCOC(=O)c1cc(C(O)(C(F)(F)F)C(F)(F)F)c(N)o1,/,/,/,/,.,/
COc1cc(-c2cnc3c(NC(C)=O)cc(-c4ccc(N5CCN(C)CC5)cc4)cn23)cc(OC)c1OC,-87,/,/,4.6µM,.,4.6µM
Cc1cc(NC(=O)C2CCCN(S(=O)(=O)c3cccc4nsnc34)C2)ccc1Br (stereo not given),/,/,/,?,.,10µM
CC(O)c1ccc(-c2ccc(CNCCc3ccccc3)o2)cc1 (stereo not given),/,/,/,/,.,/
O=C(c1cnn2c(C(F)F)cc(-c3ccccc3)nc12)N1CCN(Cc2ccc3c(c2)OCO3)CC1,.,.,.,26µM,.,?
